Screens deposited in PubChem BioAssay by National Center for Advancing Translational Sciences (NCATS).
Sampled rows, rich in hits. Any-hit rate of the full collection: about 19%.
BCR signal inh: qHTS Assay to Find Inhibitors of Chronic Active B-Cell Receptor Signaling; ABC-DLBCL IkBa-CBG/CBR reporter, luminescence ratio, 4 h; Potency, µM (top dose mostly 46.1 µM), without a hit: at the top dose activity change, negative = inhibition, most hits filed as inhibitors; 340,000 tested, 0.05% active; AID 493014, 2011; active means well fitted inhibition curve with a large enough effect in the signal ratio, with a control signal flat, not every such curve was filed as active; inconclusive means small, poorly fitted or top-dose-only effect, or effect the other way, or a change in a side signal; the % refers to the signal ratio;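 further: potency means the concentration at half of the fitted maximal effect; plate controls were basal doxycycline-induced cells for no effect and cells given 10 µM MG132 for full effect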
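Cell line TMD8 (human ABC DLBCL), stably expressing tet-inducible CBG68-IkBa fusion and CBR; IMDM/0.5% FBS; cpd up to 46 uM; dox induction, 4 h, 37C/5% CO2; dual luminescence; green/red ratio; MG132 control.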
TDP1 cell noCPT: qHTS for Inhibitors of human tyrosyl-DNA phosphodiesterase 1 (TDP1): qHTS in cells in absence of CPT; 420,000 tested, 15% active; DT40 Tdp1-/- hTDP1 cells, no CPT, ATP luminescence, 48 h; AID 686978, 2013; Potency, µM (doses to about 46.2 µM), for the others: at the highest dose activity change, negative = growth inhibition, hits mostly inhibitors; further: potency means the concentration at half of the fitted maximal effect; on the % scale 0 is the no-effect control and ±100 the full control effect; nearly all actives have a fitted effect of over 55% in size
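Growth of hTDP1-complemented DT40 Tdp1-knockout cells is measured by ATP luminescence after at least 48 hr compound exposure at 37 °C, with DMSO substituting for the 20 nM CPT used in the parallel screen.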
MCF10A rereplic: A quantitative high throughput screen for small molecules that induce DNA re-replication in MCF 10a normal breast cells; MCF 10A DNA re-replication, Hoechst nuclear intensity, 48 h; Potency, µM (doses to about 46.1 µM), without a hit: at the highest dose activity, positive = re-replication, actives largely listed as activators; 350,000 tested, 2.9% active; further: potency means the concentration at half of the fitted maximal effect; % of control where 0% means no effect; nearly all actives have a fitted effect of over 50% in size
IL-1B inflam inh: qHTS for Inhibitors of Inflammasome Signaling: IL-1-beta AlphaLISA Primary Screen; THP-1 LPS/ATP IL-1B secretion, AlphaLISA, 16 h; hits give low values; activity change, % at 57.5 µM; 360,000 tested, 4.7% active; AID 743279, 2014; in the data active means activity change below about -50%; inconclusive means mostly about -30% to -49%; further: on the % scale 0 is the no-effect control and ±100 the full control effect
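THP-1 cells pretreated 1 hr with compounds (up to 57.5 uM final), then stimulated with LPS (250 ng/mL final) plus ATP (1.25 mM final); secreted IL-1B measured by AlphaLISA after 16 hr, decreased signal indicating inhibition.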
SW480 rereplic: A quantitative high throughput screen for small molecules that induce DNA re-replication in SW480 colon adenocarcinoma cells; SW480 DNA re-replication, Hoechst DNA content imaging, 48 h; Potency, µM (series often up to 46.1 µM), for inactives: at the top dose re-replication activation, hits mostly activators; 340,000 tested, 1.8% active; AID 624297, 2012; further: potency means the concentration at half of the fitted maximal effect; % of control where 0% means no effect; nearly all actives have a fitted effect of over 55% in size
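Readout is total intensity of Hoechst-stained nuclei, excited at 405 nm and collected at 500-530 nm. Compound treatment lasted 48 hr at 37 C in 5% CO2 before staining.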
DT40 TDP1 CPT: qHTS for Inhibitors of human tyrosyl-DNA phosphodiesterase 1 (TDP1): qHTS in cells in presence of CPT | 420,000 tested, 12% active | Potency, µM (titrated, usually from 46.2 µM), for the others: at the highest dose activity change, negative = growth inhibition, usual class: inhibitors | chicken DT40 Tdp1-/-;hTDP1 cells + 20 nM CPT, ATP luminescence, 48 h | AID 686979, 2013; further: potency means the concentration at half of the fitted maximal effect; on the % scale 0 is the no-effect control and ±100 the full control effect; nearly all actives have a fitted effect of over 55% in size
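Chicken DT40 Tdp1-/- cells complemented with human TDP1, 400 cells/well, exposed to compounds plus 20 nM camptothecin for at least 48 h at 37 C; viability read as ATP content by CellTiter-Glo luminescence.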
* marks the source's active call; other numbers are inactive results; ? = inconclusive; · = no result given. Unless noted, the call rests on the fitted dose curve; in most records, active means well fitted curve in the direction sought with a large enough effect; inconclusive means small, poorly fitted or top-dose-only effect, or another doubt; inactive means no such curve, though single readings can be large; an effect the other way counts as inactive or inconclusive.

SMILES	BCR signal inh	TDP1 cell noCPT	MCF10A rereplic	IL-1B inflam inh	SW480 rereplic	DT40 TDP1 CPT
C=CCNc1ncnc2c1ncn2[C@H]1CN(Cc2cccc3ccccc23)C[C@@H](CO)O1	·	?	·	-0.6	·	?
O=C(COc1ccccc1)NCC(c1ccco1)N1CCCCC1 (centres undefined)	13.8%	?	4.8%	-4.0	15.6%	2.5%
COc1ccc(OC)c(S(=O)(=O)NCc2cccnc2)c1	-0.9%	-5.2%	-1.3%	17.6	-4.7%	-0.7%
CCCCOC(=O)c1ccc(NC(=O)C(=O)NCc2ccco2)cc1	?	-24.3%	0.3%	66.5	15.4%	0.4%
O=S(=O)(Nc1ccc(Cc2ccncc2)cc1)c1ccc(Cl)c(Cl)c1	?	?	53.1%	-9.8	?	?
Cc1cc2nc(-c3ccc(SCC(=O)NC(C)C)nc3)[nH]c2cc1C	10.4%	·	·	·	·	·
Cc1cccc(NC(=S)N(CCCN2CCOCC2)Cc2cn(C)c3ccccc23)c1	?	?	?	-7.2	?	18.4µM*
CCc1ccccc1Nc1nn2c(=O)c3ccc(C(=O)NC(C)c4ccccc4)cc3nc2s1 (centres undefined)	·	14.6µM*	·	·	·	14.6µM*
Cc1cc(Cl)ccc1-c1nc(NC(C)C)nc2ccsc12	·	23.1µM*	·	15.4	·	18.4µM*
CC1(C)Cc2c(C#N)c(N3CCN(C(=O)c4ccccc4Cl)CC3)nc(-c3ccco3)c2CS1	14.7%	?	5.8µM*	-10.0	9.2µM*	?
CCC(=O)Nc1ccc(/C(C)=N/NC(=O)c2c(-c3ccccc3Cl)noc2C)cc1	-0.6%	?	4.9%	35.7	-4.7%	?
CC(C)c1ccc(CN2CCC(C(=O)NCc3cccnc3)CC2)cc1	-7.5%	-18.2%	4.5%	7.8	0.5%	-17.8%
CS(=O)(=O)c1ccc2nc(NC(=O)c3ccccc3Cl)sc2c1	?	-6.0%	0.82µM*	-1.8	-80.4%	-5.3%
COc1ncc2nc(-c3cccs3)c(=O)n(CCc3ccccc3)c2n1	·	24.6%	·	·	·	17.6%
Cc1nc2ccc(NS(=O)(=O)c3ccc(F)c(F)c3)cc2s1	-3.2%	?	?	33.1	-9.0%	18.4µM*
CCN1CCN(c2sc(S(=O)(=O)CC)nc2S(=O)(=O)c2ccc(Cl)cc2)CC1	·	-9.7%	·	-65.7*	·	-3.2%
O=S(=O)(Nc1ccc(N2CCOCC2)cc1)c1cc(Cl)ccc1Cl	-18.3%	11.6µM*	5.1%	-3.3	-1.4%	-13.7%
COCCN(C(=O)CCCC(=O)Nc1ccccn1)C(C(=O)NC1CCCCC1)c1ccc(C)cc1 (centres undefined)	-0.8%	?	-1.3%	-10.4	3.5%	-21.7%
Cc1ccc(-c2nc3ccccn3c2Nc2ccc3c(c2)OCCO3)s1	·	-4.7%	·	·	·	-15.2%
Cc1ccccc1Nc1c(-c2ccc(N3CCOCC3)cc2)nc2ccc(Cl)cn12	·	16.4µM*	·	·	·	18.4µM*
FC(F)(F)c1cc(-c2ccccc2)nc(NC2CCCC2)n1	?	-18.2%	7.31µM*	19.2	12.2%	-15.9%
COc1ccc(CNC(=O)c2cc(-c3ccc(C)c(C)c3)n[nH]2)cc1	·	16.4µM*	·	·	·	?
Clc1ccccc1Nc1nc(NCC2CC2)nc2ccsc12	·	20.6µM*	·	9.8	·	20.6µM*
CCOc1ccc(C(=O)Nc2c(C(=O)Nc3ccccc3OC)oc3ccccc23)cc1OCC	·	?	·	·	·	-3.5%
